# According to PubChem BioAssay (EPA / NIEHS):
# Where “and” joins values, the source holds several entries; their conditions need not be identical. Equal entries are not always repeated. Results filed as inconclusive are left out. Some compounds were tested as several samples or in several runs, with calls that do not always agree. Calls of active or inactive are those of the source. How the source made its calls: active means hit-call score of the fitted dose curve at least 0.9, where 1 is the maximum; inconclusive means response in the unintended direction; inactive means score below 0.9.
# How the values were obtained:
# [1] = ATG_M_06_XSP2: Attagene TRANS-FACTORIAL Multi-Species (XSP2) HepG2 Assay for M06 Transcription Factor (Internal Marker) (AID 2283811);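 further: hits are increases in signal above the DMSO baseline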
# Procedure, shortened: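 Cells of the human liver line HepG2 carried transfected reporter transcription units and were treated for 24 h. Induced reporter transcripts were detected by fluorescence after RT-PCR and capillary electrophoresis, with activity fitted in the gain direction against DMSO.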
# [2] = tested on: turtle Estrogen Receptor (ERa), gene 101933533; assay: ATG_trERa_XSP2: Attagene TRANS-FACTORIAL Multi-Species (XSP2) HepG2 Assay for turtle Estrogen Receptor (ERa) (AID 2283812);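 further: actives raise reporter signal above DMSO so AC50 reflects agonist activity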
# Procedure, shortened: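 Readout is reporter mRNA quantified by RT-PCR with capillary electrophoresis after 24 h compound exposure, increase relative to DMSO. Uses transiently transfected human HepG2 liver cells carrying a chimeric turtle ERa-Gal4 receptor driving GAL4-UAS reporters.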
# [3] = molecular target: Estrogen receptor beta (Homo sapiens) (UniProt Q92731); assay: ATG_hERb_XSP2: Attagene TRANS-FACTORIAL Multi-Species (XSP2) HepG2 Assay for human Estrogen Receptor (ERb) (AID 2283813);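 further: actives raise reporter mRNA above DMSO so AC50 reflects agonist induction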
# Procedure, shortened: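 Transient TRANS reporter system in HepG2: after 24 h of chemical, RNA is reverse-transcribed, reporter cDNA amplified, FAM-labelled and sized by capillary electrophoresis. Induction of the human ERb-Gal4 reporter is measured relative to DMSO.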
# [4] = molecular target: GAL4 Transcription Factor (Internal Marker), GAL4 (gene 855828) (UniProt P04386); assay: ATG_GAL4_XSP2: Attagene TRANS-FACTORIAL Multi-Species (XSP2) HepG2 Assay for GAL4 Transcription Factor (Internal Marker) (AID 2283814);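 further: GAL4 reporter mRNA background control in MRTU transfected cells not a receptor target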
# Procedure, shortened: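 Background-control readout: gain-of-signal fitted against DMSO. After 24 h exposure of transfected HepG2 (MRTU, GAL4-UAS reporters; 3 nM 6-alpha-fluorotestosterone, 1.5 nM norgestrel present), transcripts quantified by RT-PCR and capillary electrophoresis fluorescence.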
# [5] = molecular target: zebrafish Estrogen Receptor (ER1), esr1 (gene 259252) (UniProt P57717); assay: ATG_zfER1_XSP2: Attagene TRANS-FACTORIAL Multi-Species (XSP2) HepG2 Assay for zebrafish Estrogen Receptor (ER1) (AID 2283816)
# Procedure, shortened: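 After 24 h compound exposure, RNA from transfected HepG2 cells was reverse-transcribed and reporter transcripts resolved by capillary electrophoresis. The TRANS format reads exogenous zebrafish ER1-Gal4 chimera activity on GAL4-UAS elements; gain of signal against DMSO.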
# [6] = molecular target: chicken Estrogen Receptor (ERa), ESR1 (gene 396099) (UniProt P06212); assay: ATG_chERa_XSP2: Attagene TRANS-FACTORIAL Multi-Species (XSP2) HepG2 Assay for chicken Estrogen Receptor (ERa) (AID 2283817);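 further: actives raise reporter signal above DMSO so AC50 reflects ER activation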
# Procedure, shortened: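 Exogenous chicken ERa-Gal4 chimera activity was assessed in transfected human liver HepG2 cells after 24 h of treatment. Induced reporter mRNA was quantified fluorescently by capillary electrophoresis, with DMSO as baseline.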
# [7] = tested on: zebrafish Estrogen Receptor (ER2a), gene 317734; assay: ATG_zfER2a_XSP2: Attagene TRANS-FACTORIAL Multi-Species (XSP2) HepG2 Assay for zebrafish Estrogen Receptor (ER2a) (AID 2283818);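 further: hits raise reporter mRNA so AC50 reflects activation of zebrafish ER2a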
# Procedure, shortened: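 Multiplexed trans-reporter readout: RT-PCR then capillary electrophoresis of reporter transcripts after 24 h compound treatment. Human HepG2 carries transfected zebrafish ER2a-Gal4 chimera; 3 nM 6-alpha-fluorotestosterone plus 1.5 nM norgestrel present. Induction scored against DMSO.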
# [8] = tested on: frog Estrogen Receptor (ER), gene 398734; assay: ATG_frER1_XSP2: Attagene TRANS-FACTORIAL Multi-Species (XSP2) HepG2 Assay for frog Estrogen Receptor (ER) (AID 2283821);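 further: hits raise reporter mRNA above DMSO baseline so potency means agonist or activator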
# Procedure, shortened: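 Gain-of-signal mRNA reporter assay, HepG2 human liver cells, 24 h dosing; transcripts read by fluorescent RT-PCR fragment analysis, DMSO as negative control.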
# [9] = ATG_M_19_XSP2: Attagene TRANS-FACTORIAL Multi-Species (XSP2) HepG2 Assay for M32 Transcription Factor (Internal Marker) (AID 2283822)
# Procedure, shortened: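 Internal background marker in a multi-species nuclear receptor TRANS panel: transfected HepG2 cells exposed 24 h, with 3 nM 6-alpha-fluorotestosterone and 1.5 nM norgestrel present. Readout is RT-PCR of reporter transcripts resolved by capillary electrophoresis, gain-of-signal versus DMSO.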
# [10] = tested on: zebrafish Estrogen Receptor (ER2b), gene 317733; assay: ATG_zfER2b_XSP2: Attagene TRANS-FACTORIAL Multi-Species (XSP2) HepG2 Assay for zebrafish Estrogen Receptor (ER2b) (AID 2283823);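 further: fitted upward as reporter gain over DMSO so potency reflects activation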
# Procedure, shortened: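 Reporter transcripts quantified by RT-PCR, fluorescent labelling and capillary electrophoresis after 24 h dosing of transfected HepG2 expressing zebrafish ER2b-GAL4 fusion. Medium contained 3 nM 6-alpha-fluorotestosterone plus 1.5 nM norgestrel; DMSO baseline.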
# [11] = molecular target: Estrogen receptor (Homo sapiens) (UniProt P03372); assay: ATG_hERa_XSP2: Attagene TRANS-FACTORIAL Multi-Species (XSP2) HepG2 Assay for human Estrogen Receptor (ERa) (AID 2283827)
# Procedure, shortened: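 Trans-activation of exogenous human ERa-Gal4 chimera read in HepG2 as reporter transcript after 24 h exposure; medium included 3 nM 6-alpha-fluorotestosterone and 1.5 nM norgestrel. Quantified by RT-PCR with capillary electrophoresis, positive-direction fitting against DMSO.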
# [12] = tested on: frog Estrogen Receptor (ER2), gene 100174814; assay: ATG_frER2_XSP2: Attagene TRANS-FACTORIAL Multi-Species (XSP2) HepG2 Assay for frog Estrogen Receptor (ER2) (AID 2283828)
# Procedure, shortened: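 Induction of reporter mRNA, baseline set by DMSO, is the endpoint. The panel was run in transfected HepG2 cells over 24 h, with 3 nM 6-alpha-fluorotestosterone and 1.5 nM norgestrel present to stimulate androgen receptor.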
# [13] = molecular target: Peroxisome proliferator-activated receptor gamma (Homo sapiens) (UniProt P37231); assay: ATG_hPPARg_XSP2: Attagene TRANS-FACTORIAL Multi-Species (XSP2) HepG2 Assay for human Peroxisome Proliferator-activated Receptor gamma (PPARg) (AID 2283829);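 further: actives raise reporter mRNA above DMSO so AC50 reflects PPARg activation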
# Procedure, shortened: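 HepG2 cells transiently transfected with GAL4-UAS reporter units driven by chimeric NR-Gal4 proteins; androgen receptor stimulated with 3 nM 6-alpha-fluorotestosterone and 1.5 nM norgestrel. After 24 h, reporter mRNA quantified by RT-PCR and capillary electrophoresis versus DMSO.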
# [14] = molecular target: mouse Peroxisome Proliferator-activated Receptor gamma (PPARg), Pparg (gene 19016) (UniProt P37238); assay: ATG_mPPARg_XSP2: Attagene TRANS-FACTORIAL Multi-Species (XSP2) HepG2 Assay for mouse Peroxisome Proliferator-activated Receptor gamma (PPARg) (AID 2283830);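 further: hits are gains in reporter mRNA above DMSO so AC50 marks activation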
# Procedure, shortened: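 Multiplexed TRANS reporter readout: after 24 h chemical exposure of transfected HepG2 cells (with 3 nM 6-alpha-fluorotestosterone, 1.5 nM norgestrel present), RNA reverse-transcribed, amplified, 6-FAM-labelled and resolved by capillary electrophoresis; mouse PPARg-Gal4 induction scored against DMSO.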
# [15] = molecular target: Nuclear receptor subfamily 1 group I member 2 (Mus musculus) (UniProt O54915); assay: ATG_mPXR_XSP2: Attagene TRANS-FACTORIAL Multi-Species (XSP1) HepG2 Assay for mouse Pregnane X Receptor (PXR) (AID 2283831)
# Procedure, shortened: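 HepG2 cells transiently transfected with GAL4-UAS reporter units expressing chimeric NR-Gal4 proteins; 24 h compound exposure. Reporter mRNA quantified by RT-PCR and capillary electrophoresis fluorescence; gain of signal fitted against DMSO.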
# [16] = molecular target: human Thyroid hormone Receptor beta (TRb), THRB (gene 7068) (UniProt P10828); assay: ATG_hTRb_XSP1: Attagene TRANS-FACTORIAL Multi-Species (XSP1) HepG2 Assay for human Thyroid hormone Receptor beta (TRb) (AID 2283808)
# Procedure, shortened: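 Readout is reporter mRNA induction measured by RT-PCR, fluorescent labelling and capillary electrophoresis, fitted upward relative to DMSO. Transiently transfected human HepG2 cells expressing NR-Gal4 chimeras were dosed for 24 h, medium containing 3 nM 6-alpha-fluorotestosterone.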
# [17] = molecular target: zebrafish Thyroid Hormone Receptor beta (TRb), thrb (gene 30607) (UniProt Q9PVE4); assay: ATG_zfTRb_XSP1: Attagene TRANS-FACTORIAL Multi-Species (XSP1) HepG2 Assay for zebrafish Thyroid Hormone Receptor beta (TRb) (AID 2283809)
# Procedure, shortened: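 HepG2 cells transiently transfected with multiplexed GAL4-UAS reporter units expressing chimeric zebrafish TRb–Gal4. Dosed 24 h with 3 nM 6-alpha-fluorotestosterone present; reporter mRNA measured by RT-PCR, HpaI digestion and capillary electrophoresis; gain of signal versus DMSO.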
# [18] = ATG_XTT_Cytotoxicity_XSP1: Cytotoxicity Assessment in the Attagene TRANS-FACTORIAL Multi-Species (XSP1) HepG2 Assay (AID 2283810)
# Procedure, shortened: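 XTT viability readout taken at 24 hours post-dosing in HepG2 liver cells co-treated with 3 nM 6-alpha-fluorotestosterone. Signal loss relative to DMSO controls reflects cytotoxicity.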
# [19] = tested on: chicken Androgen Receptor (AR), gene 422165; assay: ATG_chAR_XSP2: Attagene TRANS-FACTORIAL Multi-Species (XSP2) HepG2 Assay for chicken Androgen Receptor (AR) (AID 2283819);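 further: hits raise reporter mRNA above DMSO so potency is for activation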
# Procedure, shortened: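 Readout is reporter mRNA induction via RT-PCR/capillary electrophoresis after 24 h chemical exposure, positive direction relative to DMSO. Transiently transfected HepG2 express chimeric chicken AR–GAL4; AR stimulated by 3 nM 6-alpha-fluorotestosterone and 1.5 nM norgestrel.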
# [20] = tested on: frog Androgen Receptor (AR), gene 399456; assay: ATG_frAR_XSP2: Attagene TRANS-FACTORIAL Multi-Species (XSP2) HepG2 Assay for frog Androgen Receptor (AR) (AID 2283824);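 further: reporter mRNA from GAL4-UAS units driven by Xenopus AR-Gal4 chimera; actives raise reporter signal above DMSO so AC50 reflects agonist-like induction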
# Procedure, shortened: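 Reporter transcript induction, read by RT-PCR with fluorescent capillary electrophoresis, in human liver HepG2 cells carrying an exogenous Xenopus AR-Gal4 fusion and GAL4-driven reporters; chemical exposure 24 hours, activity scored upward against DMSO controls.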
# Estrogen receptor beta (Homo sapiens), sequence (Q92731 whole entry, looked up, the tested form may be a part): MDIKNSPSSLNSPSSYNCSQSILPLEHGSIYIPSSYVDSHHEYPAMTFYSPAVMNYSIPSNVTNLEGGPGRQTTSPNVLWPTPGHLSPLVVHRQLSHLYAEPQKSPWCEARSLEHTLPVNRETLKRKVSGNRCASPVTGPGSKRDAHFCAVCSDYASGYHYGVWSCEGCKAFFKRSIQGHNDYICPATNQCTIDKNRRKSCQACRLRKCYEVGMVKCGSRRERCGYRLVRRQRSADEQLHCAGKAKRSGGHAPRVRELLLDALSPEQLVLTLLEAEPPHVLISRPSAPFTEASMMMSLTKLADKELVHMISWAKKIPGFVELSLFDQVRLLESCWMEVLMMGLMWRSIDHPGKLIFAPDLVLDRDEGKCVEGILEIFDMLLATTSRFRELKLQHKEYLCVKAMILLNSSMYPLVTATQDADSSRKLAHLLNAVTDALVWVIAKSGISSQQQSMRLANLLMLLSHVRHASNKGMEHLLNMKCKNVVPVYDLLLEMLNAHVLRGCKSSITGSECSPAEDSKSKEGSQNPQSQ
# chicken Estrogen Receptor (ERa), ESR1 (gene 396099), sequence (P06212 whole entry, looked up, the tested form may be a part): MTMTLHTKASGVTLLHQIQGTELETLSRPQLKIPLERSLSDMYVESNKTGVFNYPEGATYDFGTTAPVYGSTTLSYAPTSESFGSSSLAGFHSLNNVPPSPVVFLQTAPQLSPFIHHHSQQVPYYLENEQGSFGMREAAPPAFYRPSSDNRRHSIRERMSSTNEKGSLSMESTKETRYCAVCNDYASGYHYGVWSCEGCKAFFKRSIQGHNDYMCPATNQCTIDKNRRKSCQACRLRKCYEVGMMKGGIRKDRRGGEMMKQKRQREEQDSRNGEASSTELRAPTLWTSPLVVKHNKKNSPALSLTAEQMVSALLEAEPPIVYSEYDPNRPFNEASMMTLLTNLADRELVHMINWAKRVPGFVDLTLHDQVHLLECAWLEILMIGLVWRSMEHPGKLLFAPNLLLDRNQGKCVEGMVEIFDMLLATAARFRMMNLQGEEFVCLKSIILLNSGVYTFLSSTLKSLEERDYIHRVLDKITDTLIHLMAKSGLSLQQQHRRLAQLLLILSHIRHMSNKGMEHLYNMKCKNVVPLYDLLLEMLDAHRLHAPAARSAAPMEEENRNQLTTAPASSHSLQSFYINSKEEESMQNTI
# Peroxisome proliferator-activated receptor gamma (Homo sapiens), sequence (P37231 whole entry, looked up, the tested form may be a part): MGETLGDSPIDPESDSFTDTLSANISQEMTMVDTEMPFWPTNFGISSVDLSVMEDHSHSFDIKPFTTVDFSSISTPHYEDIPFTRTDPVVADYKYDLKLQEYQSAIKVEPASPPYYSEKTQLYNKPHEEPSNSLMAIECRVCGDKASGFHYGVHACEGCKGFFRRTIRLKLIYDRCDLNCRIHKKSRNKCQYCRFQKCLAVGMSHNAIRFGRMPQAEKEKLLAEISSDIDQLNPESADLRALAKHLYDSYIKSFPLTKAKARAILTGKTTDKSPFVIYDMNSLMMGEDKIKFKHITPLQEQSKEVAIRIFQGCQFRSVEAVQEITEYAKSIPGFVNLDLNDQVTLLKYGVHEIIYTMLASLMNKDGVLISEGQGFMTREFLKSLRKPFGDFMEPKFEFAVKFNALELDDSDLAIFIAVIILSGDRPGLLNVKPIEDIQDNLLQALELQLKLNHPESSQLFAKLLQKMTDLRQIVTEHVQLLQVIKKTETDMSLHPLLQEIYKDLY
# Estrogen receptor (Homo sapiens), sequence (P03372 whole entry, looked up, the tested form may be a part): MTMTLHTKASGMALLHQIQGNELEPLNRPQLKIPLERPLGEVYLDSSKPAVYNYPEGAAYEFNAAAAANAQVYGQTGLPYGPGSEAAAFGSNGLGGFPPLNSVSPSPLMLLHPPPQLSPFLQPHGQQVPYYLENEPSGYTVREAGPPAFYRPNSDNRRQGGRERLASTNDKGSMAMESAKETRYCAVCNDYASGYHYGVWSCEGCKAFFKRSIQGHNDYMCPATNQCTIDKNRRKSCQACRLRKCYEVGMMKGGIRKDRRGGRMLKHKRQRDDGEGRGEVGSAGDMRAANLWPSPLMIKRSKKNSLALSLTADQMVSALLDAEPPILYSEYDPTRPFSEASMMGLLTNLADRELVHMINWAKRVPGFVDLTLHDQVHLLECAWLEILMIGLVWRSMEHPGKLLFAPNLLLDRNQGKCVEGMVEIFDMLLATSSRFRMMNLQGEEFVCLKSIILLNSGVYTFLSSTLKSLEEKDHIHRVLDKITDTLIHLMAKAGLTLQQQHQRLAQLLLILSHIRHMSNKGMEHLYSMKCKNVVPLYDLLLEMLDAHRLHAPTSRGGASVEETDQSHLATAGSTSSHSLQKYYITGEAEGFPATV
# zebrafish Estrogen Receptor (ER1), esr1 (gene 259252), sequence (P57717 whole entry, looked up, the tested form may be a part): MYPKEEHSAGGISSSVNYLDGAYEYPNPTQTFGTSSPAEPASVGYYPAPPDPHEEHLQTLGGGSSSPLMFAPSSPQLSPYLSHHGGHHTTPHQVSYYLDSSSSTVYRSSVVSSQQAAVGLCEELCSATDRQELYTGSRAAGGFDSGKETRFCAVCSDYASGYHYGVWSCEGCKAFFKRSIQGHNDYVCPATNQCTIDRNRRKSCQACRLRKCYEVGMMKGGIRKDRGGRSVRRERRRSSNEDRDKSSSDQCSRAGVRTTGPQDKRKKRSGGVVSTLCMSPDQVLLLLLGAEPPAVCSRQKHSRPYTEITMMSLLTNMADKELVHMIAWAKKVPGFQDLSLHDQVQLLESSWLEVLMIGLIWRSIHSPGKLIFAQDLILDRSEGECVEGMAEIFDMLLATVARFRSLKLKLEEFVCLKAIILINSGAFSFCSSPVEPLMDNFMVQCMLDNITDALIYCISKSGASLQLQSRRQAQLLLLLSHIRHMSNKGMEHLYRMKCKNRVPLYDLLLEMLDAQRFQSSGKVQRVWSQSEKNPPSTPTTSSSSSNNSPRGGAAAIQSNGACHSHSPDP
# mouse Peroxisome Proliferator-activated Receptor gamma (PPARg), Pparg (gene 19016), sequence (P37238 whole entry, looked up, the tested form may be a part): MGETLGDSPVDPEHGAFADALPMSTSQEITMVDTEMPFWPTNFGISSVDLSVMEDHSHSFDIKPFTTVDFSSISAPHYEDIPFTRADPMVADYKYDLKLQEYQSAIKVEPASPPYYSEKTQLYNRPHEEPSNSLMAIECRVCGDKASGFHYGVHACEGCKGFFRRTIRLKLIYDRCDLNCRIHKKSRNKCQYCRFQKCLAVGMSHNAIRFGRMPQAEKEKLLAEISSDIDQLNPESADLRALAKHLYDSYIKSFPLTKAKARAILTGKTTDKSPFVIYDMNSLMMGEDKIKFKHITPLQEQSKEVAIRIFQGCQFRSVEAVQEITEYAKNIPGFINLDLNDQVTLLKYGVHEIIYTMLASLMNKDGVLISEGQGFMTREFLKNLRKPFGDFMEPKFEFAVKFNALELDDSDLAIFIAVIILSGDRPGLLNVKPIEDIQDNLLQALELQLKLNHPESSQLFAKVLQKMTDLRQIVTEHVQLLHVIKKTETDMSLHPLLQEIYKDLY
# GAL4 Transcription Factor (Internal Marker), GAL4 (gene 855828), sequence (P04386 whole entry, looked up, the tested form may be a part): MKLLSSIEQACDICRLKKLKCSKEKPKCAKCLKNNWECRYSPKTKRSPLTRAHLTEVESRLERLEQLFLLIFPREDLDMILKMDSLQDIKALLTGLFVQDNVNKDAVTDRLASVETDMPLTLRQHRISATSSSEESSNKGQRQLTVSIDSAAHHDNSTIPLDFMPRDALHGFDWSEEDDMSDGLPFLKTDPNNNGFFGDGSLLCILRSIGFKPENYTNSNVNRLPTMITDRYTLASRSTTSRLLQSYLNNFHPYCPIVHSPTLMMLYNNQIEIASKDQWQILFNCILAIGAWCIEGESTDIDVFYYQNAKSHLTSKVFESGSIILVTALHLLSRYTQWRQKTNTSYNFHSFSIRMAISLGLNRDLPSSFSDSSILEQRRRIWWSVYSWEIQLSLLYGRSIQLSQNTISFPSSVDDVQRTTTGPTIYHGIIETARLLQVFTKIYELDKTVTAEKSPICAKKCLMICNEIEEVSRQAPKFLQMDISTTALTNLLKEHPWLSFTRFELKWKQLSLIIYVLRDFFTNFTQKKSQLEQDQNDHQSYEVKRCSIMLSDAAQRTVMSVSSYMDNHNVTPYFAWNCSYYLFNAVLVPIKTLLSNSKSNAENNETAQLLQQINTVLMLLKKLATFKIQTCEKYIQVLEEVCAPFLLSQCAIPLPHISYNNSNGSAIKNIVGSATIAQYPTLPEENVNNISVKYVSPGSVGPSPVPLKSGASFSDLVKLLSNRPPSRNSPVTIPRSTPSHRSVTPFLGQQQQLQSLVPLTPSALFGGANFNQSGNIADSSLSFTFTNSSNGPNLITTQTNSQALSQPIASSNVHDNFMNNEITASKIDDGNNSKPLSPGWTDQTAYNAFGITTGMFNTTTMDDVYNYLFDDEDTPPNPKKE
# Nuclear receptor subfamily 1 group I member 2 (Mus musculus), sequence (O54915 whole entry, looked up, the tested form may be a part): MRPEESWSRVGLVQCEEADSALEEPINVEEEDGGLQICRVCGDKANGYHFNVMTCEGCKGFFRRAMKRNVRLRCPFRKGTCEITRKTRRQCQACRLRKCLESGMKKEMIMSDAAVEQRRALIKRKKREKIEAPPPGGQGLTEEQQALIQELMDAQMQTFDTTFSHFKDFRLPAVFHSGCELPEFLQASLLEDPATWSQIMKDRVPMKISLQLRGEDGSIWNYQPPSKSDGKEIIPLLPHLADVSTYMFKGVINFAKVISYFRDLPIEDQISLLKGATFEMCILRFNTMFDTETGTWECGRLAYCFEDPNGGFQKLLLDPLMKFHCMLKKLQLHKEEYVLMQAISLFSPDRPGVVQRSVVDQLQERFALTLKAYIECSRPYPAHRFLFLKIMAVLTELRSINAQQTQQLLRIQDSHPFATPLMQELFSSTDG
# zebrafish Thyroid Hormone Receptor beta (TRb), thrb (gene 30607), sequence (Q9PVE4 whole entry, looked up, the tested form may be a part): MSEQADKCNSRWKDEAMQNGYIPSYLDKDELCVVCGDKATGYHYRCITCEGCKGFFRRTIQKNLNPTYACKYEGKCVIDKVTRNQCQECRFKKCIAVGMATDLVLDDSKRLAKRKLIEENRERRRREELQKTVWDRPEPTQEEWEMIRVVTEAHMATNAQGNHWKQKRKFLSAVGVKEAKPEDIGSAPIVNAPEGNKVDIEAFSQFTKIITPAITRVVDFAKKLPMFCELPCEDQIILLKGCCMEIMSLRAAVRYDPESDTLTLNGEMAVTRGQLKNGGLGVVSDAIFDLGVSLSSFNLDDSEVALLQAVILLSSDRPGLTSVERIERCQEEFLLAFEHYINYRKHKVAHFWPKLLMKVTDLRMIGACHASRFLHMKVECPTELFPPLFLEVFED
compound,measurement,setting,value
COC(=O)c1c(C)cc(O)c(C)c1O,outcome,[1],inactive
same,AC50,[2],8.55 µM (active) and 31.2 µM (active)
same,AC50,[3],8.13 µM (active) and 12.3 µM (active)
same,outcome,[4],inactive
same,AC50,[5],27.5 µM (active)
same,outcome,[5],inactive
same,AC50,[6],19.8 µM (active) and 28.8 µM (active)
same,AC50,[7],7.57 µM (active) and 27.3 µM (active)
same,AC50,[8],12.1 µM (active) and 17.5 µM (active)
same,outcome,[9],inactive
same,AC50,[10],39.7 µM (active) and 71.2 µM (active)
same,AC50,[11],10.5 µM (active) and 53.7 µM (active)
same,AC50,[12],27.7 µM (active) and 27.2 µM (active)
same,AC50,[13],100 µM (active) and 66.6 µM (active)
same,AC50,[14],64.5 µM (active)
same,outcome,[14],inactive
same,AC50,[15],10.7 µM (active) and 27.3 µM (active)
O=C(c1ccc(O)cc1)c1ccc(O)cc1O,outcome,[16],inactive
same,outcome,[17],inactive
same,outcome,[18],inactive
same,outcome,[1],inactive
same,AC50,[2],3.24 µM (active)
same,AC50,[3],1.6 µM (active)
same,outcome,[4],inactive
same,AC50,[5],4.75 µM (active)
same,AC50,[6],3.03 µM (active)
same,AC50,[7],2.27 µM (active)
same,AC50,[19],10 µM (active)
same,AC50,[8],3.84 µM (active)
same,AC50,[10],3.62 µM (active)
same,outcome,[20],inactive
same,AC50,[11],3.48 µM (active)
same,AC50,[12],2.54 µM (active)
same,outcome,[13],inactive
same,outcome,[14],inactive
